Measured values taken from ChEMBL document CHEMBL3988442, “University of Dundee, Small-Polar-MMV Screening Library” (2021).
The campaign covered roughly 48,000 compounds. About 13,000 (27%) showed an effect of 50% or more. This is one part of the list.

Test system: Wolbachia pipientis
Test: Anti-Wolbachia Cell-Based Screen
Assay type: functional
Parameters: scale not given: in the data most compounds retested in dose-response had high values
Conditions: 5 µM

| Structure (SMILES) | Percent Effect [%] |
| --- | --- |
| CCOCCCNC(=O)C1(C)CCC(=O)N1c1cc(OC)ccc1OC (stereo unspecified) | 128.4 |
| CC(NCC(=O)Nc1ccc(N2CCCCCC2)cc1)c1cccs1 (stereo unspecified) | 140.9 |
| CN1Cc2cc(F)ccc2N(CC(O)C(F)(F)F)CCC1=O (stereo unspecified) | 104.4 |
| Clc1cc(Cl)cc(CN2CCC(NCc3ncc[nH]3)CC2)c1 | 21.36 |
| COC(=O)CCC(=O)N1CCC2(CN(Cc3ccccc3F)C2)C1 | 106.8 |
| CCC(NCc1nccn1C)c1nc(C(F)(F)F)cs1 (stereo unspecified) | 20.15 |
| COCC1CC2(CCN(C(=O)c3cnc4ccccc4c3)CC2)CO1.O=C(O)C(F)(F)F (stereo unspecified) | 5.909 |
| Cc1csc(C(=O)N2CCC(O)(CN3CCc4ccccc4C3)C2)c1 (stereo unspecified) | 114.3 |
| COCc1ccccc1C(=O)N1CCCC(n2nc(C)cc2C)C1 (stereo unspecified) | 4.248 |
| CSc1c[nH]nc1NS(=O)(=O)c1cc(F)ccc1Cl | 16.47 |
| CSCc1ccc(C(=O)N2CCN(CC(C)O)CC2)cc1 (stereo unspecified) | 99.74 |
| O=C(O)C(F)(F)F.O=C(O)C(F)(F)F.O=C1COC2(COCCN(Cc3cccnc3)C2)CN1c1ccoc1 (stereo unspecified) | -8.923 |
| O=C(O)C(F)(F)F.O=C(O)C(F)(F)F.c1cc(CN2CC[C@@H]3[C@@H](CO[C@H]3CN3CCOCC3)C2)cs1 | 92.79 |
| Cc1n[nH]c(C2CN(CC(=O)NCc3ccco3)CCO2)n1 (stereo unspecified) | 14.88 |
| COc1ccc(C(=O)NCCCNc2ncccn2)c(OC)c1 | -2.256 |
| COc1ccsc1C(=O)NCCNc1ccccc1 | -8.97 |
| CCn1nc(C)c(C(C)Nc2cc(C3CCNCC3)nc(C)n2)c1C (stereo unspecified) | 97.89 |
| Cn1cc(CN2CCOC(c3cccc(-c4cccc(F)c4)n3)C2)cn1 (stereo unspecified) | 143.3 |
| Cc1cc(C)cc(OCCNC(=O)C(C)Sc2nncn2C)c1 (stereo unspecified) | -3.054 |
| CN(C)c1nc(NCc2cccnc2N)ncc1F | 20.84 |
| CCN(CC1CCOC1)S(=O)(=O)Cc1cc(Cl)ccc1OC (stereo unspecified) | -20.98 |
| COc1cccc(CN2CC[C@H](NC(C)=O)[C@@H](O)CC2)c1F | 34.02 |

| Structure (SMILES) | Percent Effect [%] |
| --- | --- |
| O=C(CCn1cc(Cl)cn1)N1CCN(CCOc2ccccc2)CC1 | -6.646 |
| CCC(CNC(=O)c1ccc(C(N)=O)cc1)Oc1cccc(F)c1 (stereo unspecified) | -8.287 |
| CSCCC(Nc1nc(C)cc(C)n1)C(=O)NC(C)(C)CO (stereo unspecified) | 99.02 |
| CCN(CC1CCOC1)C(=O)c1cc(Cl)c2c(c1)OCO2 (stereo unspecified) | -2.452 |
| CCC1CN(C(=O)c2ccccc2C(C)=O)CCN1C(C)C (stereo unspecified) | 1.877 |
| CCc1ccc(S(=O)(=O)N2CCCC3(CCCN3S(C)(=O)=O)C2)cc1 (stereo unspecified) | 114.6 |
| CC(C)NC(=O)NC(=O)C(C)N1CCN(C2CCN(C(C)C)CC2)CC1 (stereo unspecified) | -25.53 |
| Cc1csc(N2CCC(NCC3(O)CCc4ccccc43)CC2)n1 (stereo unspecified) | -8.914 |
| CCC(C)Oc1cc(C(=O)Nc2nc(C)ns2)ccn1 (stereo unspecified) | -22 |
| Cc1nc(C)n(CC2CCCN(Cc3ccccc3C#N)C2)n1 (stereo unspecified) | 99.33 |
| CCOCc1nc(N2CCCC2)sc1C(=O)NCc1ccco1 | 113.4 |
| Cc1nc(C)n(CC2CCCN2Cc2cn3ccsc3n2)n1 (stereo unspecified) | 1.786 |
| O=c1[nH][nH]cc1-c1ccnc(NCCc2cccnc2)n1 | 116.1 |
| NC(=O)c1ccc(N2CCCCC2)c(NC(=O)c2cncc(Br)c2)c1 | 8.346 |
| CC(C)NS(=O)(=O)c1cc(C(=O)O)cc(-c2ccccc2CO)c1 | 11.88 |
| CNc1nc(CNC(=O)Nc2ccc(OC)cc2C)cs1 | 10.14 |
| CCNC(=O)NC(=O)CNC1(c2noc(C)n2)CCCC1 | 91.61 |
| C[C@@H]1CN(C(=O)c2nc3sccn3c2-c2ncc[nH]2)C[C@H](C)O1 | 88.09 |
| Cc1ccc(CN(C)Cc2nc3ccc(F)cc3[nH]2)cn1 | 92.16 |
| Cc1nnc2n1CCN(CC(=O)NC(C)c1cc3ccccc3o1)C2 (stereo unspecified) | -0.5236 |
| O=C(CN1CCc2cncnc2C1)N1CCc2sccc2C1 | -26.01 |
| Cc1ccc(CN(Cc2c[nH]cn2)C2CC(C)(C)NC(C)(C)C2)o1.O=C(O)CC(O)(CC(=O)O)C(=O)O | 1.098 |

| Structure (SMILES) | Percent Effect [%] |
| --- | --- |
| COCCN1C(=O)C2(CCC(C(=O)Nc3ccc(F)cc3)CC2)N=C1C (stereo unspecified) | 17.41 |
| CCc1ccccc1OC1CN(C(=O)CN(C)Cc2cccnc2)C1 | -4.322 |
| Cc1nnc(NC(=O)CN2CCOC(Cn3cccn3)C2)s1 (stereo unspecified) | -11.4 |
| COCC1CC2(CCN(CC3CC3)CC2)CN1Cc1csc(C)n1.O=C(O)C(F)(F)F.O=C(O)C(F)(F)F (stereo unspecified) | 2.06 |
| CCC(C)(CNC(=O)Nc1nccs1)N1CCOCC1 (stereo unspecified) | 14.58 |
| O=C(C1CC1)N1CC[C@H](c2nnc(Cc3c[nH]c4ccccc34)o2)C1 | -9.274 |
| CCCc1nnc(NC2CCN(C3CCCC3)CC2)o1 | -6.832 |
| CN1CCCCc2c1nc1c(c2N)CCCC1 | 88.26 |
| Cc1ccc(C(=O)NC(C)CN2CCCC2=O)c(=O)[nH]1 (stereo unspecified) | -26.01 |
| CC(C)N(C)Cc1cc(=O)n2c(n1)CN(C(=O)c1ccnnc1)CCC2 | 96.43 |
| O=C(C[S+]([O-])C1CCCC1)NCCOc1cccc(Cl)c1 (stereo unspecified) | -1.497 |
| c1ncn(CC2CCCN(Cc3noc(C4CC4)n3)C2)n1 (stereo unspecified) | 115 |
| CC(C)c1ccc(CS(=O)(=O)Cc2nc(N)nc(N(C)C)n2)cc1 | -6.914 |
| CC(C)(C)C(O)CN1CCN(C(=O)c2cccc3ncccc23)CC1 (stereo unspecified) | 5.5 |
| O=C(CCc1cn[nH]c1)N1C[C@@H](CN2CCCCCC2)[C@@H](CO)C1 | 3.932 |
| Fc1cccc(-c2nnn3c2COC(CNCc2cccs2)C3)c1.O=C(O)C(F)(F)F (stereo unspecified) | 3.148 |
| CC(=O)N1CCN(c2ccnc(C)n2)CC(COc2ccccc2)C1 (stereo unspecified) | 112.4 |
| N#Cc1ncn(CCC(=O)Nc2cc(Cl)ccc2Cl)n1 | 94.62 |
| C[C@@H]1CN(CC(C)(C)N2CCOCC2)CC[C@@]1(O)C1CCOCC1 | 4.466 |
| COCC(O)CN1CCC(NC(=O)c2ccccc2Cl)CC1 (stereo unspecified) | -8.699 |
| CCCS(=O)(=O)N1CCC2(CCCC(=O)N2C)CC1 | -27.87 |
| Cc1ccc(-c2cnc(CCC(=O)NCCN3CCOCC3)o2)cc1C | 7.661 |

| Structure (SMILES) | Percent Effect [%] |
| --- | --- |
| CC(C)(C)c1ncc(C(=O)NCCNC(=O)c2ccccc2)s1 | 3.571 |
| COc1ccccc1CC(=O)NS(=O)(=O)c1ccc(C(N)=O)cc1 | 6.119 |
| CN(Cc1nc2ccsc2c(=O)[nH]1)CC1CCCCC1 | -1.437 |
| Cn1nc(C(C)(C)C)cc1NC(=O)Cn1ccccc1=O | 13.92 |
| Cn1c(C2CCCN2C(=O)CN2CCCC2=O)nc2ccccc21 (stereo unspecified) | 0.4362 |
| CCN(Cc1ccncc1)C(=O)c1cc(C)c(C)c(S(N)(=O)=O)c1 | 3.273 |
| C[C@]1(O)CN(Cc2ccc(C(=O)O)cc2)CC[C@@H]1Oc1cccc(F)c1 | 71.72 |
| Cc1noc(CN(C)CC2(O)CCCN(CCC3CCCCC3)C2=O)n1 (stereo unspecified) | 5.474 |
| Cc1nn(C(C)C)c(C)c1S(=O)(=O)Nc1cccc(F)c1 | 2.276 |
| O=C(c1ccc(-n2cnnc2)cc1Cl)N1CCCC2(CCNC2)C1 (stereo unspecified) | -4.992 |
| Cc1cnc(C(C)(C)NC(=O)NCc2ccc(C#N)cc2F)s1 | -5.008 |
| O=C(c1ccccc1)N(CC1CC1)c1cccnc1 | 119.1 |
| Cc1cccc(C(=O)N2C[C@@H]3CCN(C(C)C)C[C@@H]3C2)c1.O=C(O)C(F)(F)F | -3.353 |
| CCN1CCC(CC(=O)NCC(O)c2cccc(OC)c2)CC1 (stereo unspecified) | 5.929 |
| CCc1cccc(NC(=O)N2CCn3cnc(COC)c3C2)c1 | 112.6 |
| Cc1ccc(S(=O)(=O)Nc2ccc(-n3nnn(C)c3=O)cc2)cc1 | 8.508 |
| O=C(NCc1cccnc1)[C@@H]1CC[C@@H]2[C@@H](CCN2c2ncccn2)O1.O=C(O)C(F)(F)F.O=C(O)C(F)(F)F | 3.562 |
| Cc1nn(C)c(C)c1C1CCCN1Cc1nc2ccccc2o1 (stereo unspecified) | 33.14 |
| CN1C[C@@H](NC(=O)c2cc(F)cc(F)c2)C[C@H]1C(=O)NCc1ncc[nH]1 | 4.795 |
| CC(C)NC(=O)C1CN(C(=O)N(C)C)CC12CCOCC2 (stereo unspecified) | 94.32 |
| CCc1cc(NC2CCN(CC(N)=O)CC2)nc(N2CCCCC2)n1 | 3.351 |
| CCOc1cc(C(=O)N2CCCC(c3noc(C)n3)C2)ccc1OC (stereo unspecified) | 123.2 |

| Structure (SMILES) | Percent Effect [%] |
| --- | --- |
| Cc1cnn(C2CCCN(C(=O)c3cccc4c3OCO4)C2)c1 (stereo unspecified) | 104.2 |
| CC(C)(O)CN1CCN(C(=O)C2CSc3ccccc3O2)CC1 (stereo unspecified) | -0.7844 |
| CN(CC(O)C1CC1)C(=O)c1ccc(-c2nc(C3CC3)no2)cc1 (stereo unspecified) | 4.636 |
| CCCNC(=O)C(C)NC(=O)Nc1ccccc1SC(F)F (stereo unspecified) | -20.86 |
| c1cn2c(n1)CO[C@@H](CNCc1ccc3c(c1)OCO3)C2 | -4.812 |
| Cc1nc(C2CCCN2CC(=O)N2CCCc3ccccc32)no1 (stereo unspecified) | -7.265 |
| O=C(c1ccsc1)N1CCc2nnc(COc3cncnc3)n2CC1 | -11 |
| CCc1nsc(NC2CCCn3nc(CC)nc32)n1 (stereo unspecified) | 0.3299 |
| Cc1ccc(S(=O)(=O)Nc2cccnc2O)cc1C | 0.1699 |
| CC(C)CN1C(=O)CO[C@@H]2CN(C(=O)C3CCOC3)C[C@H]21 (stereo partly specified) | -11.41 |
| CNC(=O)C1(CCCc2ccncc2)CCCN1 (stereo unspecified) | -10.96 |
| O=C(NC1CCN(C2CC2)CC1)c1[nH]nc(C2CC2)c1Cl | 0.5841 |
| C1CN(c2nc(C3CC3)no2)CCN(C2CCOCC2)C1 | 3.883 |
| Cc1cc(C)n(CC2CN(Cc3noc(C)n3)CCO2)n1 (stereo unspecified) | 98.99 |
| Cc1ccc2c(c1)[C@@H](CC(=O)N(C)C)CCO2 | 103.2 |
| CN(C)c1cc(C(=O)NCC2(c3ccc(F)cc3)CC2)ccn1 | -8.141 |
| O=C(NCC1CC1)C12CC(CN1Cc1nccs1)C2 | -8.528 |
| COc1cccc(CNC(=O)Nc2ccc3[nH]nnc3c2)c1OC | -10.07 |
